# Results from PubChem BioAssay (NCI).
# About 83,000 compounds went through this panel and 20% of them were active in at least one assay; those are over-represented in the sample as a whole.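 Note: values are percent growth. 100 is the growth of untreated cells, values between 100 and 0 indicate rising inhibition; between -100 and 0 indicates cell death.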 Unmarked numbers belong to inactive results. The source made the active and inactive calls. Rule for the calls: active = growth percent below 10; inactive = the rest.
# System: MDA-MB-468 breast
# Experiment: NCI-60 one-dose screen, 48 h (100 = growth as untreated, 0 = no growth, -100 = all killed)
# Conditions: 10 µM unless noted
row,Structure (SMILES),growth
1,Cc1nn(-c2ccc(Cl)cc2)c(=O)n1CCn1cnc2ccccc21,117%
2,C=CCn1c(SCC(=O)Nc2cccc(C(=O)/C=C/c3cccc([N+](=O)[O-])c3)c2)nc2ccccc2c1=O,89.2%
3,c1ccc(-c2[nH]c3ccccc3c2-c2ccccc2)cc1,84.1%
4,COc1cnc2c(c1)C(=O)c1c-2n(CCCNC(C)C)c(=O)c2cc(Cl)ccc12,17.7%
5,CCN1C(=O)N(CC)C2Nn3c(s/c(=C\c4cccc([N+](=O)[O-])c4)c3=O)=NC21 (stereo unspecified),28.8%
6,CC/C=C/C/C=C/C/C=C/C/C=C/C/C=C/C/C=C/CCC(=O)Nc1ccn([C@@H]2O[C@H](CO)[C@@H](O)C2(F)F)c(=O)n1,21.5%
7,CCOC(=O)c1nc(Nc2cc(C)[nH]n2)c2ccccc2n1,54.9%
8,Nc1c(S(=O)(=O)O)cc2c3c(cccc13)C(=O)OC2=O,85.9%
9,O=C(CCCN1C(=O)/C(=C/c2ccccc2F)SC1=S)N1CCOCC1,55.7%
10,O=C1/C(=C\c2coc3ccccc3c2=O)c2ccccc2N1c1c(Cl)cccc1Cl,44.9%
11,O=C(Nc1ccc(Oc2ccc(NC(=O)Nc3ccc([N+](=O)[O-])cc3)cc2)cc1)Nc1ccc([N+](=O)[O-])cc1,-3.83% (active)
12,CSc1nc2c(c(=O)n1C)N=C1c3ccccc3C(=O)C1C(c1ccccc1)N2 (stereo unspecified),54.8%
13,COc1cc2c(Nc3ccc(Br)cc3F)ncnc2cc1OCC1CCN(C)CC1,-23.3% (active)
14,COC(=O)/C(=C\c1ccc(OC)cc1)C(=O)N1c2ccccc2Sc2ccccc21,76.1%
15,COc1ccc(C/C(C)=C(\c2ccc(OCCN3CCCCCC3)cc2)c2ccc(OC(=O)C3CCCCC3)cc2)cc1,45%
16,O=C(NCCCCCCNC(=O)c1c2c(nc3ccccc13)-c1cccnc1SC2)c1c2c(nc3ccccc13)-c1cccnc1SC2,90.4%
17,Clc1ccc(N2N=C(c3cccc(Nc4ccncc4)c3)CC2c2ccccc2)cc1 (stereo unspecified),74.1%
18,COC(=O)c1nc(-c2ccc(C)cc2)oc1S(=O)(=O)N1CCN(c2oc(-c3ccccc3)nc2C#N)CC1,93.9%

row,Structure (SMILES),growth
1,CCNC(=NCCCN(C)C)N/C(N)=N/c1nc2ccccc2s1,94.3%
2,CN1C(=O)N(C)C2C1NN=c1s/c(=C\c3ccccn3)c(=O)n12 (stereo unspecified),88.8%
3,CCCCn1c(=O)c2c(nc(NCCc3ccc(O)c(O)c3)n2CCC)n(CCCC)c1=O,82.2%
4,COC12C=C/C(=C(/C(=O)OCc3ccncn3)C(=O)CCCCCCCCC3(OC)C=C/C(=C(/C(=O)OCc4ccncn4)C(=O)CCCCCCCC1)O3)O2,-45.5% (active)
5,COC(=O)CC(=O)C(=O)OC,95.3%
6,CCCc1c(CC)c(=N)c2ccccc2n1C,58.7%
7,O=C(CCN1CCCC1)c1ccc([N+](=O)[O-])cc1,85.3%
8,CC(=O)Nc1c(Br)cc2c(c1Br)Cc1cc(Br)ccc1-2,-35.2% (active)
9,COc1cccc(-c2nc3occn3c2-c2ccnc(NCCNS(=O)(=O)c3ccc(C(F)(F)F)cc3)n2)c1,77.4%
10,Cc1nn(-c2ccccc2)cc1/C=C1\SC(N2CCCCC2)=NC1=O,96.3%
11,O=C(CN1C(=O)/C(=C/c2ccccc2)SC1=S)N1CCOCC1,82.4%
12,OCc1cnccc1NCCCOc1ccccc1,94.4%
13,Cn1c(=O)c2c(nc(NC3=NS(=O)(=O)c4ccccc43)n2CC(=O)N2CCc3ccccc32)n(C)c1=O,102%
14,Cc1ccc2c(-c3cc(-c4ccccc4)nc(N)c3C#N)cc(=O)oc2c1,103%
15,COc1ccc(/C=N/NC(=O)CN2CCN(c3cc4c(cc3F)c(=O)c(C(=O)O)cn4C3CC3)CC2)cc1O,101%
16,CC1(C)CC[C@]2(C(=O)Nc3ccccn3)CC[C@]3(C)C(=CC[C@@H]4[C@@]5(C)C/C(=C/c6cccnc6)C(=O)C(C)(C)[C@@H]5CC[C@]43C)[C@H]2C1,17.2%
17,COc1cccc(C=Nc2cc(C(C)C)c(O)cc2C)c1O,95%
18,CC(=O)O[C@H]1C[C@@]2(C)[C@@H](C[C@@H](O)[C@H]3[C@@]4(C)CC[C@H](N5CCCC5)[C@@H](C)[C@@H]4CC[C@@]32C)/C1=C(\CCC=C(C)C)C(=O)O,94.6%
